From PubChem BioAssay (NCATS)
“And” between values parts separate entries of the source, which are not always exact repeats. Identical values can stand only once. Inconclusive results are not listed. A structure can be active in one record and inactive in another. The source made the active and inactive calls. Calls follow the shape of the dose curve; as a rule, active = well fitted curve in the direction sought with a large enough effect; inconclusive = small, poorly fitted or top-dose-only effect, or another doubt; inactive = no such curve, though single readings can be large; an effect the other way counts as inactive or inconclusive.

How the values were obtained:
[1] = target: Rap guanine nucleotide exchange factor 3 (Homo sapiens) (UniProt O95398); assay: Confirmatory qHTS for agonist of cAMP-regulated guanine nucleotide exchange factor 3 (EPAC1) (AID 1645881);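 also: EPAC1 catalysed release of BODIPY-GDP from Rap1B seen as fluorescence loss; 100% = effect of cAMP agonist control; nearly all actives have a fitted effect of over 75% in size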
Rap guanine nucleotide exchange factor 3 (Homo sapiens), sequence (O95398 whole entry, looked up): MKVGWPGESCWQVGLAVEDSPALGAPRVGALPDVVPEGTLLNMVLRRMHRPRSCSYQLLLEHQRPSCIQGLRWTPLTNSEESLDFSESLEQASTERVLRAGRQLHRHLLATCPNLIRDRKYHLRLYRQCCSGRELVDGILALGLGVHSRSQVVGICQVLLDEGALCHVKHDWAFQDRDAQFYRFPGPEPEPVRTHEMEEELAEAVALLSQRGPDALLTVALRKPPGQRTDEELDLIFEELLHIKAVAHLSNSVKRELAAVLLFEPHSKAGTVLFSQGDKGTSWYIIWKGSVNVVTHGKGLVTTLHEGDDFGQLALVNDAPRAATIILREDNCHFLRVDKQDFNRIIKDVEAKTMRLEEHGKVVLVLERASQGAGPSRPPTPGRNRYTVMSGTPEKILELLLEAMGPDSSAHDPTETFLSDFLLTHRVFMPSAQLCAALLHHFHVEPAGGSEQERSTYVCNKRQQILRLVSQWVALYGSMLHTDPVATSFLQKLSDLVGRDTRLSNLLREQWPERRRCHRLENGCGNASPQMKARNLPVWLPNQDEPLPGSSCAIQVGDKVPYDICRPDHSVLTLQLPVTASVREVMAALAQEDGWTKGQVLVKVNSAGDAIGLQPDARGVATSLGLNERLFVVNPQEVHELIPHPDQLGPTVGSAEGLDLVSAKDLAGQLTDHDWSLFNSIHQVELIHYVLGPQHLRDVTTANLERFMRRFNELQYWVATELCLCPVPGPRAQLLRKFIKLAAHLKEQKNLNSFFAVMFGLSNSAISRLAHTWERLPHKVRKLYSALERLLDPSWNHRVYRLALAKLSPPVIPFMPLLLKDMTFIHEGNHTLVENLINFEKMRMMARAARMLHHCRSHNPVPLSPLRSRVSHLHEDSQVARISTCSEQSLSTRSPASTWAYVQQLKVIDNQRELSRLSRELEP

[2] = target: Rap guanine nucleotide exchange factor 4 (Homo sapiens) (UniProt Q8WZA2); assay: Confirmatory qHTS for agonist of cAMP-regulated guanine nucleotide exchange factor 4 (EPAC2) (AID 1645884);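 also: nucleotide exchange releases bodipy-GDP from Rap1 and this lowers its fluorescence; nearly all actives have a fitted effect of over 65% in size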; also: potency is read from the fitted curve at half-maximal effect; as to activation: % is scaled to controls: 0 for no effect and ±100 for the full control effect
Rap guanine nucleotide exchange factor 4 (Homo sapiens), sequence (Q8WZA2 whole entry, looked up): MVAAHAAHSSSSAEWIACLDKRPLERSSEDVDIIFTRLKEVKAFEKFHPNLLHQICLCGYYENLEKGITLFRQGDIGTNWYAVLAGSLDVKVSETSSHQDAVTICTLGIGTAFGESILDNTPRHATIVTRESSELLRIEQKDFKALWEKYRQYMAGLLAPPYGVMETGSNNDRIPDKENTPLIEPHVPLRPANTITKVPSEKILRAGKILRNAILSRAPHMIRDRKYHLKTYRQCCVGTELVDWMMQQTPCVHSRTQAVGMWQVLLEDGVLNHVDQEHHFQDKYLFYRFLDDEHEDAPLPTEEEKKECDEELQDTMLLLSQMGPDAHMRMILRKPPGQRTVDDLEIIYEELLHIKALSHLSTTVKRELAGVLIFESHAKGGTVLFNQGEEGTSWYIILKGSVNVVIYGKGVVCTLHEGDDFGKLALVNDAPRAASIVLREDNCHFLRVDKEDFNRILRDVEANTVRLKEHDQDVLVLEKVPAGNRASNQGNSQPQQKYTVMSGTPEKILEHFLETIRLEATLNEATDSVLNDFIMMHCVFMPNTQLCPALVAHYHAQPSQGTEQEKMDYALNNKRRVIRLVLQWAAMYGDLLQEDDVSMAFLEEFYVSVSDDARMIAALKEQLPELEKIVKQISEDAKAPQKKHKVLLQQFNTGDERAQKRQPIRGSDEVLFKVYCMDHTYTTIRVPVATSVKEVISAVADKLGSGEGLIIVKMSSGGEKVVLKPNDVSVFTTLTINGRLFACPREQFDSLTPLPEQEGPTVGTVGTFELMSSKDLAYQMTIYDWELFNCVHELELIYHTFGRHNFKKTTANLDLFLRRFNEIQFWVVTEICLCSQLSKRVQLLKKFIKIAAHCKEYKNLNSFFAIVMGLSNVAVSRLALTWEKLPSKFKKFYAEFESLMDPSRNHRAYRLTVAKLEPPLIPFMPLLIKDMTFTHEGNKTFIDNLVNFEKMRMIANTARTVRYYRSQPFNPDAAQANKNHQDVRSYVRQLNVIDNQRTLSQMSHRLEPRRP

[3] = target: Rap guanine nucleotide exchange factor 4 (Homo sapiens) (UniProt Q8WZA2); assay: Confirmatory qHTS for antagonist of cAMP-regulated guanine nucleotide exchange factor 4 (EPAC2) (AID 1645885); also: nearly all actives have a fitted effect of over 25% in size; also: potency is read from the fitted curve at half-maximal effect; as to activity change, negative = inhibition: % is scaled to controls: 0 for no effect and ±100 for the full control effect
[4] = target: Rap guanine nucleotide exchange factor 3 (Homo sapiens) (UniProt O95398); assay: Counterscreen qHTS for antagonist of cAMP-regulated guanine nucleotide exchange factor 3 (EPAC1) (AID 1645888);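 also: fluorescence loss as bound BODIPY-GDP is released from Rap1B; % of control where 0% means no effect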
Outline: (§1)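 Measured: fluorescence of BODIPY-GDP bound to Rap1B, which falls as exchange proceeds. Conditions include 50 uM competing GDP, 5 and 30 min reads, and a later cAMP challenge for antagonist detection.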

[5] = target: Rap guanine nucleotide exchange factor 3 (Homo sapiens) (UniProt O95398); assay: Counterscreen qHTS for agonist of cAMP-regulated guanine nucleotide exchange factor 3 (EPAC1) (AID 1645889); also: % of control where 0% means no effect; nearly all actives have a fitted effect of over 40% in size
Outline: as §1

CCOC(=O)C1=C(C)NC(C)=C(C(=O)OCC)C1c1ccc([N+](=O)[O-])s1
inactive and 42.6 µM (active): Potency [3]
inactive: Potency [1] | Potency [2] | Potency [4] | Potency [5]

O=C(N/N=C/c1ccc(O)c([N+](=O)[O-])c1)C1CC1(c1ccccc1)c1ccccc1 (stereo not given)
inactive: Potency [1] | activation [2] 2.95% [at 17.1 µM, percent relative to cAMP agonist control] | Potency [3] | activity change, negative = inhibition [4] -23.6% [at 30.8 µM] | activation [5] 11.6% [at 30.8 µM]

O=C(CCC1N=C2c3ccccc3N=C(SCc3ccc(Cl)cc3)N2C1=O)NCc1cccs1 (stereo not given)
inactive: Potency [1] | Potency [2] | Potency [3] | Potency [4] | Potency [5]

COc1cc(/C=C2/NC(=O)NC2=O)cc(Br)c1OCc1ccc(C(=O)O)cc1
inactive: Potency [1] | activation [2] -3.55% [at 17.1 µM, percent relative to cAMP agonist control] | Potency [3] | activity change, negative = inhibition [4] -4.68% [at 30.8 µM] | activation [5] 11.1% [at 30.8 µM]

CCOP(=O)(OCC)C(Cc1ccccc1)N=C(c1ccccc1)c1ccccc1 (stereo not given)
inactive: Potency [1] | activation [2] 2.26% [at 17.1 µM, percent relative to cAMP agonist control] | Potency [3] | activity change, negative = inhibition [4] 3.36% [at 30.8 µM] | activation [5] 12.6% [at 30.8 µM]

O=C(O)c1cccc(N2C(=O)c3cc([N+](=O)[O-])cc4cc([N+](=O)[O-])cc(c34)C2=O)c1
active: Potency [3] 37.9 µM
inactive: Potency [1] | Potency [2] | Potency [4] | Potency [5]

CCCCNC(=O)COC(=O)c1c2c(nc3ccccc13)CCC2
inactive: Potency [1] | Potency [2] | Potency [3] | Potency [4] | Potency [5]

Cc1ccc(Cl)cc1NC(=O)Nc1cn(CC(C)C)c(=O)c2ccccc12
inactive: Potency [1] | Potency [2] | outcome [3] inactive [at 12.7 µM] | Potency [4] | Potency [5]

Cc1[nH]c(=O)nc(SCc2cccc(Cl)c2)c1C#N
inactive: Potency [1] | Potency [2] | Potency [3] | Potency [4] | Potency [5]

CCOc1ncccc1C(=O)OC(C)C(=O)Nc1ccc(Cl)cn1 (stereo not given)
active: Potency [3] 0.213 µM
inactive: Potency [1] | activation [2] 7.63% [at 17.1 µM, percent relative to cAMP agonist control] | activity change, negative = inhibition [4] -16.3% [at 30.8 µM] | activation [5] 15.5% [at 30.8 µM]

COc1ccc2oc(C(=O)Nc3ccc(N4CCOCC4)cc3)c(C)c2c1
inactive: Potency [1] | activation [2] -0.0841% [at 17.1 µM, percent relative to cAMP agonist control] | Potency [3] | activity change, negative = inhibition [4] 7.62% [at 30.8 µM] | activation [5] 8.1% [at 30.8 µM]

COc1ccc(S(=O)(=O)Nc2ccc3cn[nH]c3c2)cc1C
inactive: Potency [1] | Potency [2] | Potency [4] | Potency [5]
active: Potency [3] 67.5 µM

N#C/C(=N\Nc1cccc(C(F)(F)F)c1)C(=O)c1ccsc1
inactive: Potency [1] | Potency [2] | Potency [3] | Potency [4] | Potency [5]

CCOC(=O)COc1ccc(/C=C(\C#N)c2nc3ccc(C)cc3[nH]2)cc1OC
inactive: Potency [1] | Potency [2] | Potency [3] | Potency [4] | Potency [5]

CCOc1cc(-c2c(C#N)c(N)nc3c2CCCC3C)ccc1O (stereo not given)
active: Potency [2] 0.398 µM
inactive: Potency [1] | Potency [3] | Potency [4] | Potency [5]

N#C/C(=C/c1ccc(-c2ccc(S(N)(=O)=O)cc2)o1)c1nc2ccccc2s1
inactive: Potency [1] | activation [2] -24.7% [at 17.1 µM, percent relative to cAMP agonist control] | Potency [3] | activity change, negative = inhibition [4] 5.29% [at 30.8 µM] | activation [5] -62% [at 30.8 µM]

Cc1ccc(C(=O)OCC(=O)c2ccc(CC(=O)N3CCOCC3)s2)c(C)c1
inactive: Potency [1] | Potency [2] | Potency [3] | Potency [4] | Potency [5]

CN(C)c1ccc(C=C(C#N)C(=O)c2ccccc2)cc1Br
inactive: Potency [1] | Potency [2] | Potency [3] | Potency [4] | Potency [5]

C=CCN1C(=O)/C(=C/c2ccc(OCC(=O)O)cc2)S/C1=N/c1nccs1
inactive: Potency [1] | activation [2] 0% [at 17.1 µM, percent relative to cAMP agonist control] | Potency [3] | activity change, negative = inhibition [4] -1.64% [at 30.8 µM] | activation [5] 14.3% [at 30.8 µM]

O=C(O)CN1C(=O)/C(=C\C(Br)=C\c2ccccc2)SC1=S
inactive: Potency [1] | activation [2] 6.32% [at 17.1 µM, percent relative to cAMP agonist control] | Potency [3] | activity change, negative = inhibition [4] 0.657% [at 30.8 µM] | activation [5] 8.49% [at 30.8 µM]

O=C(O)c1sccc1SCc1ccc(Cl)c(Cl)c1
inactive: Potency [1] | Potency [2] | Potency [3] | Potency [4] | Potency [5]

CC(C)c1cccc(-c2ccc3c(c2)S(=O)(=O)c2cccc(C(=O)O)c2C3=O)c1
inactive: Potency [1] | Potency [2] | Potency [3] | Potency [4] | Potency [5]

CCO[C@@H]1OC(C(=O)N2CCN(Cc3ccc4c(c3)OCO4)CC2)=C[C@H](C2CCCCC2)[C@H]1CCCO
inactive: Potency [1] | Potency [2] | Potency [3] | Potency [4] | Potency [5]

CCOC(=O)N(C)c1c(CC)nc2c(OCc3ccc(C(F)(F)F)cc3)cccn12
inactive: Potency [1] | Potency [2] | Potency [3] | Potency [4] | Potency [5]

CCN(CC)C(=O)CSc1nnc(-c2cccs2)n1Cc1ccco1
inactive: Potency [1] | Potency [2] | Potency [3] | Potency [4] | Potency [5]

Cc1nc2c(C(=O)NCc3ccc(F)cc3)c[nH]n2c(=O)c1Cl
inactive: Potency [1] | Potency [2] | Potency [3] | Potency [4] | Potency [5]

O=c1c2ccccc2nc(/C=C/c2cccnc2)n1Cc1ccccc1
inactive: Potency [1] | activation [2] 2.62% [at 17.1 µM, percent relative to cAMP agonist control] | Potency [3] | activity change, negative = inhibition [4] -16.6% [at 30.8 µM] | activation [5] 22.2% [at 30.8 µM]

CN1CCN(C(=O)c2ccc(COc3ccc(C(C)(C)C)cc3)o2)CC1
inactive: Potency [1] | activation [2] 8.37% [at 17.1 µM, percent relative to cAMP agonist control] | Potency [3] | activity change, negative = inhibition [4] 8.52% [at 30.8 µM] | activation [5] 9.82% [at 30.8 µM]

CC(Oc1ccc(Cl)cc1)C(=O)Nc1sccc1C(N)=O (stereo not given)
inactive: Potency [1] | activation [2] 0.0366% [at 17.1 µM, percent relative to cAMP agonist control] | Potency [3] | activity change, negative = inhibition [4] -14.6% [at 30.8 µM] | activation [5] 24.1% [at 30.8 µM]

C=CCn1c(=NC(=O)c2sc3ccccc3c2Cl)sc2cc(S(N)(=O)=O)ccc21
inactive: Potency [1] | Potency [2] | Potency [3] | Potency [4] | Potency [5]

COc1ccc(/C=C2\Sc3ccc(C(=O)N4CCN(Cc5ccccc5)CC4)cc3N(C)C2=O)cc1OC
inactive: Potency [1] | Potency [2] | Potency [3] | Potency [4] | Potency [5]

Cc1nn(CCc2nn[nH]n2)c2nc(-c3ccc(Br)cc3)cc(C(F)(F)F)c12
inactive: Potency [1] | Potency [2] | Potency [3] | Potency [4] | Potency [5]

CCCOC(=O)c1c(NC(=O)C2C3C=CC(C3)C2C(=O)O)sc2c1CCC(C)C2 (stereo not given)
inactive: Potency [1] | activation [2] 8.63% [at 17.1 µM, percent relative to cAMP agonist control] | Potency [3] | activity change, negative = inhibition [4] 1.23% [at 30.8 µM] | activation [5] 40.1% [at 30.8 µM]

O=C(c1ccc(-c2nnc(Nc3cccc(Cl)c3)c3ccccc23)cc1)N1C[C@H]2C[C@H](C1)c1cccc(=O)n1C2
inactive: Potency [1] | Potency [2] | Potency [3] | Potency [4] | Potency [5]

CCC(Oc1ccccc1)C(=O)Nc1ccccc1N1CCCC1 (stereo not given)
inactive: Potency [1] | Potency [2] | Potency [3] | Potency [4] | Potency [5]

COCCn1c(SCC(=O)c2c(C)[nH]c3ccccc23)nc2cc(C(=O)NC(C)C)ccc2c1=O
inactive: Potency [1] | Potency [2] | Potency [3] | Potency [4] | Potency [5]

COC(=O)c1ccccc1NC(=O)Cn1nc(C(F)(F)F)c2c1CCCC2
inactive: Potency [1] | Potency [2] | outcome [3] inactive [at 12.7 µM] | Potency [4] | Potency [5]

Cc1ccc2nc(-c3ccc(NC(=O)CSc4nccc(=O)[nH]4)cc3)sc2c1
inactive: Potency [1] | Potency [2] | Potency [3] | Potency [4] | Potency [5]

COc1ccc2[nH]cc(S(=O)(=O)c3ccc(C)cc3)c2c1
active: Potency [3] 21.3 µM
inactive: Potency [1] | Potency [2] | Potency [4] | Potency [5]

NS(=O)(=O)c1ccc(NC(=O)c2cccc(N3C(=O)c4ccccc4C3=O)c2)cc1
inactive: Potency [1] | activation [2] 3.4% [at 17.1 µM, percent relative to cAMP agonist control] | Potency [3] | activity change, negative = inhibition [4] 2.18% [at 30.8 µM] | activation [5] 23.3% [at 30.8 µM]
